# This is a sample that favours compounds with a hit; in the whole collection about 1.6% have one here.
# KCNQ2 inh – inhibitors of rat KCNQ2 potassium channel; O88943; CHO-K1 KCNQ2, FluxOR thallium flux, 20 min; active compounds read low; B-score at 10 µM; 310,000 compounds, 1.1% hits; AID 2156;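 active = fluorescence ratio B-score at most minus 3 library SDs, with starting brightness B-score within 2 library SDs, cut at about -5.5 in these data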
# Target sequence (O88943 whole entry, looked up): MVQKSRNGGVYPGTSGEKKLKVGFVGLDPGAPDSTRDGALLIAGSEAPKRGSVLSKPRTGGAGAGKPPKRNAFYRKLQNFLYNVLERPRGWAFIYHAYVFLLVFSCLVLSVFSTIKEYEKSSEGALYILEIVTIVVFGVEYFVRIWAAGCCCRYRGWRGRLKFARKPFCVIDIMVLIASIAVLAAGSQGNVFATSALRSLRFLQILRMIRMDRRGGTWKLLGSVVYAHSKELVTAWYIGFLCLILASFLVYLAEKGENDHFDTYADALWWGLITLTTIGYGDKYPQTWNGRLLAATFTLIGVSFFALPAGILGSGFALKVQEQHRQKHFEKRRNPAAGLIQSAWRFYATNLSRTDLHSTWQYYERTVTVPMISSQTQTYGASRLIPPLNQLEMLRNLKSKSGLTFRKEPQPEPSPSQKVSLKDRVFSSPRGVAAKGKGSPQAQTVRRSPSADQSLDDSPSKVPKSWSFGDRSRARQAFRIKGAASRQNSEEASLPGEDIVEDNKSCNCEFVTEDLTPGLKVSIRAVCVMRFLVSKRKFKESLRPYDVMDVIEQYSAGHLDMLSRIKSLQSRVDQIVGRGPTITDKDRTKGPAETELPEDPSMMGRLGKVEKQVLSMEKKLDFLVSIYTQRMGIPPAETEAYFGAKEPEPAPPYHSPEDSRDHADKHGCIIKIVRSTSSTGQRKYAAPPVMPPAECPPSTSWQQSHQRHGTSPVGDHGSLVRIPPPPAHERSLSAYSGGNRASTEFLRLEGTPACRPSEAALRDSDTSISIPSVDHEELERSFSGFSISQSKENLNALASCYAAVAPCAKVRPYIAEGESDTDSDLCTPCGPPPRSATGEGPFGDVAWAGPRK
# KCNQ2 enhance – KCNQ2 (rat) channel potentiation; AID 2239; CHO-K1 KCNQ2, FluxOR thallium flux fluorescence; active compounds read high; B-score at 10 µM; 310,000 compounds, 0.54% hits;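 active = fluorescence ratio B-score at least 3 SD of library B-scores, with initial fluorescence B-score within 3 of them, cut at about 5.3 in these data; same plate scores as AID 2156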;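 also: B-score of peak minus minimum over baseline fluorescence ratio after K+ and Tl+ stimulus; positive B-score means potentiation of KCNQ2 with more thallium influx and brighter signal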
# KCNQ2 inh conf – rat KCNQ2 channel inhibition, confirmatory screen; shares compounds with KCNQ2 inh; KCNQ2-expressing cells, thallium flux; active compounds read low; activity change, negative = inhibition, % at 10 µM; 1,000 compounds, 57% hits; AID 493025;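 also: 0% = vehicle wells and values are ratio percent relative to vehicle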
# KCNQ1 spec – human KCNQ1 activity in KCNQ2 inhibitor specificity screen. 1,000 compounds, 15% hits. KCNQ1-expressing cells, FluxOR thallium flux fluorescence; active compounds read low. activity change, negative = inhibition, % at 10 µM. shares compounds with KCNQ2 inh;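 active = activity change at least 3 SD of negative controls below their mean in both duplicate wells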;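 also: CHO cells stably transfected with KCNQ1 and depolarized by potassium stimulus; peak minus minimum fluorescence over baseline after thallium addition; 0% = vehicle negative control and -100% = blank without thallium stimulus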
# CHO Tl ctr – KCNQ2 inhibitor counter-screen hit in parental CHO cells; shares compounds with KCNQ2 inh; thallium flux counter-screen; active compounds read low; activity change, % at 10 µM; 1,000 compounds, 14% hits;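 also: 0% = vehicle negative controls with stimulus buffer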
# KCNQ2 patch conf – confirmation of rat KCNQ2 potassium channel inhibitors; KCNQ2-expressing cells, automated patch clamp current; calls only at 10 µM; shares compounds with KCNQ2 inh; 550 compounds, 49% hits
# * = called active by the depositor; i = inactive; · = not tested or not shown; + = active, no number. Unless noted, no rule for the calls is given here.
SMILES,KCNQ2 inh,KCNQ2 enhance,KCNQ2 inh conf,KCNQ1 spec,CHO Tl ctr,others
COc1cc(NS(=O)(=O)c2ccc(NC(=S)NC(=O)CC(C)C)cc2)nc(OC)n1,i,0.64,·,·,·,
Cc1nnc(SC(C)C(=O)NC2CCCc3ccccc32)n1-c1ccccc1 (stereo not given),-6.6*,-6.6,-37%*,i,i,KCNQ2 patch conf=+
Cc1cc(F)ccc1S(=O)(=O)Nc1ccccc1C(=O)Nc1ccccc1N1CCOCC1,i,·,·,·,·,
CN(C)c1nc(NCc2ccccc2)nc(N/N=C/c2ccc(Cl)cc2Cl)n1,-8.8*,-8.8,i,i,i,
CCCN1CCC(NCC(C)c2ccccc2)CC1 (stereo not given),i,0.07,·,·,·,
Cc1ccc(-c2cc(C(=O)Nc3cccnc3)c3ccccc3n2)o1,-8.1*,-8.1,i,i,i,
O=C(CSc1nnc(-c2ccco2)n1Cc1ccccc1)OC1CCCCC1,-9.4*,-9.4,-34%*,i,i,KCNQ2 patch conf=+
O=S(=O)(NCCc1ccccn1)c1ccc(OC(F)(F)F)cc1,i,·,·,·,·,
O=C(c1ccc(Cl)cc1)c1c[nH]c(C(=O)NNc2ccccc2)c1,i,·,·,·,·,
C/C(=C\C(=O)c1ccc(Br)cc1)NCc1ccc2c(c1)OCO2,-6.9*,-6.9,-17%*,i,i,KCNQ2 patch conf=i
N#Cc1cc(-c2ccccc2)cnc1Sc1ccc(Cl)cc1,-6.8*,-6.8,i,i,i,
COc1ccc(/C=C/C(=O)c2ccccc2)cc1COc1ccc(F)cc1,-6.6*,-6.6,i,i,i,
CCOC(=O)N1CCC(N(CCOC)C(=O)Nc2ccc(Cl)c(Cl)c2)CC1,-9.4*,-9.4,-25%*,i,i,
C=CCn1c(SCc2ccc(C(=O)OC)cc2)nnc1-c1sc(N)nc1C,i,0.11,·,·,·,
C=CCSc1cc(C)nc2c(-c3ccccc3)c(C)nn12,i,·,·,·,·,
Cc1cc(C(c2ccc(C)o2)c2ccc(C)o2)c(O)c([N+](=O)[O-])c1,-8.9*,-8.9,i,i,i,
CCn1nc(C)cc1C(=O)Sc1cccc(Cl)c1,i,·,·,·,·,
CCOc1ccc(NC(=O)C(=O)NCCN2CCN(S(=O)(=O)c3ccccc3)CC2)cc1,i,0.28,·,·,·,
O=C(Nc1ccc(N2CCOCC2)cc1)Nc1ccc(Cl)c(Cl)c1,-6.6*,-6.6,-28%*,i,i,KCNQ2 patch conf=i
COc1ccc(OCC(=O)N2N=C(C)CC2(O)C(F)(F)F)cc1 (stereo not given),i,·,·,·,·,
Cc1ccccc1-c1nc(C(=O)NCC2CCCO2)cc2c1[nH]c1ccccc12 (stereo not given),i,·,·,·,·,
CC1(C(=O)O)CCC(C(=O)Nc2ccc(OC(F)(F)Cl)cc2)C1(C)C (stereo not given),i,0.45,·,·,·,
C=C(C)CNC(=S)N1CCN(C(c2ccccc2)c2ccccc2)CC1,i,·,·,·,·,
CCC(C)(C)n1nnnc1C(c1ccc(C)cc1)N1CCSCC1 (stereo not given),i,·,·,·,·,
CC(C)(C)C(=O)Cn1c(=N)n(Cc2ccccc2Cl)c2ccccc21,i,·,·,·,·,
SMILES,KCNQ2 inh,KCNQ2 enhance,KCNQ2 inh conf,KCNQ1 spec,CHO Tl ctr,others
O=C(NCC(=O)N1CCCCCC1)c1ccc(Br)cc1,i,·,·,·,·,
Cn1c(SCC(=O)NC(=O)Nc2ccccc2)nnc1-c1ccncc1,i,1.1,·,·,·,
CSc1ccc(-c2sc(Nc3cccc4ccccc34)n[n+]2-c2ccccc2)cc1,-5.6*,-5.6,·,·,·,
Cc1ccc(S(=O)(=O)Nc2cccc3cccnc23)cc1,i,·,·,·,·,
N#CCCN/N=C(\Cc1nc2ccccc2[nH]1)c1ccccc1,i,·,·,·,·,
CCc1ccccc1NC(=O)/C(=C/c1ccco1)c1ccccc1,-7.7*,-7.7,-29%*,i,i,KCNQ2 patch conf=+
COc1cc2cc(C(c3nnnn3C3CCCC3)N3CCCCC3)c(=O)[nH]c2cc1OC (stereo not given),-7*,-7,-22%*,i,i,KCNQ2 patch conf=+
CCN(c1ccccc1)c1nc(C#N)nc(N(CC)c2ccccc2)n1,-6.7*,-6.7,-30%*,i,i,KCNQ2 patch conf=i
O=C(CSc1nc(=O)n2ccccc2n1)N1CCCCCC1,i,1.3,·,·,·,
O=C(Nc1ccccc1N1CCOCC1)c1cc(-c2ccncc2)nc2ccccc12,-7.2*,-7.2,-50%*,-45%*,-38%*,KCNQ2 patch conf=+
COc1ccccc1NC(=O)CSc1ccc(-c2ccc(-n3ccnc3)cc2)nn1,i,·,·,·,·,
COc1cccc(CNS(=O)(=O)c2ccc3c(c2)oc(=O)n3C)c1,i,2.7,·,·,·,
Cc1ccc(NC(=O)C(Nc2ccccc2)c2ccccc2)cc1 (stereo not given),i,·,·,·,·,
O=C(O)c1cc(Cl)c(Cl)cc1C(=O)N(Cc1ccccc1)Cc1ccccc1,-7.5*,-7.5,-30%*,i,i,KCNQ2 patch conf=+
Cn1c(CC(=O)Nc2ccc(F)cc2)c(Sc2ccccc2)c2ccccc21,i,·,·,·,·,
CC(=O)c1ccc(N2CCN(S(=O)(=O)c3ccc4c(c3)NC(=O)CO4)CC2)cc1,i,0.66,·,·,·,
CC1(C)CCC[C@]2(C)C(CS(=O)c3ccccc3)=C(C=O)CC[C@@H]12 (stereo not given in full),i,·,·,·,·,
CCS(=O)(=O)C(C)(CCl)C(=O)Nc1ccc(C(=O)OC)cc1 (stereo not given),i,·,·,·,·,
CCOC(=O)CSc1nnc(Cc2ccccc2)n1-c1cccc(Cl)c1,i,·,·,·,·,
Cc1ccnc(NS(=O)(=O)c2ccc(-n3cccn3)cc2)c1,i,0.67,·,·,·,
CC(=O)c1ccc(N(C(=O)Cc2c[nH]c3ccccc23)C(C(=O)NC2CCCCC2)c2cccs2)cc1 (stereo not given),i,·,·,·,·,
CN(C)Cc1c(C(=O)N/N=C/CCc2ccccc2)nnn1-c1nonc1N,i,·,·,·,·,
Cc1ccc(-n2c(=S)[nH]c3sc4c(c3c2=O)CCc2ccccc2-4)cc1,i,·,·,·,·,
CC(=C\C(=O)O)/C(=C\c1cccc2ccccc12)C(=O)O,i,1.2,·,·,·,
Cc1ccc(C(=O)Nc2ccc(N3CCOCC3)cc2N2CCOCC2)cc1,i,·,·,·,·,
SMILES,KCNQ2 inh,KCNQ2 enhance,KCNQ2 inh conf,KCNQ1 spec,CHO Tl ctr,others
O=S(=O)(NCC1CCCO1)c1ccccc1F (stereo not given),i,·,·,·,·,
COc1cc(-c2cc(C(=O)Nc3ccc(N4CCOCC4)cc3)c3ccccc3n2)cc(OC)c1OC,i,·,·,·,·,
O=C(COC(=O)c1ccccc1C(=O)c1ccc(Cl)cc1)NC(c1ccccc1)c1ccccc1,-8.7*,-8.7,i,i,i,
COc1ccc(OC)c2[nH]c(=O)c(CCNC(=O)Cc3cccs3)cc12,i,0.45,·,·,·,
CCn1c(COc2cccc3ccccc23)nnc1SCC(=O)OC1CCCCC1,-8.6*,-8.6,i,i,i,
Cc1ccc([N+](=O)[O-])cc1NC(=O)c1c(-c2ccccc2)noc1C,i,·,·,·,·,
CC1CCCC/C1=N/Nc1ccc([N+](=O)[O-])cc1[N+](=O)[O-] (stereo not given),i,0.38,·,·,·,

# Compound activity from PubChem BioAssay.
